Screens (PubChem BioAssay)
hERG WT inh – qHTS for Inhibitors of KCHN2 3.1: Wildtype qHTS; activity change, % at 1.84 µM; U2OS, BacMam KCNH2, thallium flux FluxOr; stronger effect = lower value; Voltage-gated inwardly rectifying potassium channel KCNH2 (Homo sapiens), Q12809; AID 720551, 2013; 0.37% of 340,000 active;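 active = maximum activity change below -70%; inconclusive = maximum activity change between -70% and -50%; inactive = maximum activity change above -50%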; note: % is set by controls: 0 for no effect and ±100 for the full control effect
Target sequence (Q12809 whole entry, looked up): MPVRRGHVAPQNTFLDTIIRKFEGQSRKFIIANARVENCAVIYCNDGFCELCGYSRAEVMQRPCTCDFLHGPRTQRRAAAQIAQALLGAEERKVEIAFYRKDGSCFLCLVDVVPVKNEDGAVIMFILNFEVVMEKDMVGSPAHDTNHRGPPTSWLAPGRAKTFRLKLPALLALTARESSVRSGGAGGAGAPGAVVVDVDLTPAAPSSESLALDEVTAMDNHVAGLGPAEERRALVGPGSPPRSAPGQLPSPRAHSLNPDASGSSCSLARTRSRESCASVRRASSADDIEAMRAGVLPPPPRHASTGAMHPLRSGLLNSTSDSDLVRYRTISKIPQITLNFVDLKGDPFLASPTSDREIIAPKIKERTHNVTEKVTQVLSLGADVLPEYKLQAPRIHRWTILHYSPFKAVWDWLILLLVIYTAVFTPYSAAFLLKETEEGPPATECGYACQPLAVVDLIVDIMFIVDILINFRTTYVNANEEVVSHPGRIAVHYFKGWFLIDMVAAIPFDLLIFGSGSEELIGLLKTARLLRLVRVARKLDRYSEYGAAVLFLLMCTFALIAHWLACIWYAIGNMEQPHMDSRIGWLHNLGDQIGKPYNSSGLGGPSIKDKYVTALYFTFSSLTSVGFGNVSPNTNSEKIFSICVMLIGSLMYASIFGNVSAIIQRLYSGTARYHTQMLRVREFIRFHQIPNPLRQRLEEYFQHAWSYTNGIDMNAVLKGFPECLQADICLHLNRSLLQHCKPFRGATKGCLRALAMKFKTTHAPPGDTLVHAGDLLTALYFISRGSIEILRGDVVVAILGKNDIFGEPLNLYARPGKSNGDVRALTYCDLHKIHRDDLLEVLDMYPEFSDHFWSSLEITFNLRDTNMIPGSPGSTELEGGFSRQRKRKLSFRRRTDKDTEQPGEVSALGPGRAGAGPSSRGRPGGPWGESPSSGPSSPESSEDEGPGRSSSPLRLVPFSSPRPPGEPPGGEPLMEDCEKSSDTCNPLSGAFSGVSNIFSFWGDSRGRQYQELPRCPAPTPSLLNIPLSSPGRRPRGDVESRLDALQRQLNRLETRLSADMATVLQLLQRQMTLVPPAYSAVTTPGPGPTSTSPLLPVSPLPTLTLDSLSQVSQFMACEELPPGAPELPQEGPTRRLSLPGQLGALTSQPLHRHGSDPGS
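U2OS cells were transduced with wild-type KCNH2 virus (2.03 x 10^8 / mL) for 4 h at room temperature, then cultured overnight at 37 C. Thallium flux was read with FluxOr dye. Rate constants were normalized to DMSO controls.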
KCNH2 3.1 inh – qHTS for Inhibitors of KCHN2 3.1: Mutant qHTS. Potassium voltage-gated channel subfamily H member 2, brain isoform KCNH2 3.1 (human). U2OS KCNH2 3.1, thallium flux FluxOr; stronger effect = lower value. activity change, % (tested at about 1.8 µM). 0.95% of 340,000 active. AID 720553, 2013;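 active = maximum activity change below -70%; inconclusive = maximum activity change from -70% to -50%; inactive = maximum activity change above -50%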;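 note: thallium influx rate constant from kinetic fluorescence after stimulation buffer; % is set by controls: 0 for no effect and ±100 for the full control effect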
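Thallium flux via FluxOr fluorescence (Red40 quencher, 45 min loading) in U2OS cells virally expressing the KCNH2 3.1 isoform (1.77 x 10^8 /mL virus, overnight at 37 C). Rate constants from 2-min kinetic reads post-stimulation, normalised to positive and negative controls.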
SW480 rereplic – A quantitative high throughput screen for small molecules that induce DNA re-replication in SW480 colon adenocarcinoma cells. SW480 DNA re-replication, Hoechst DNA content imaging, 48 h. Potency, µM (highest dose often 46.1 µM), for the others: top-dose re-replication activation, hits mostly activators. 1.8% of 340,000 active; note: potency is the fitted concentration of half-maximal effect; % of control where 0% means no effect; nearly all actives have a fitted effect of over 55% in size
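Compounds, transferred as 23 nL by pin tool, were incubated with cells for 48 hr; DNA content per nucleus was then quantified by Hoechst staining and fluorescence plate imaging.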
KB-3-1 cytotox – qHTS assay for MDR1-selective chemotherapeutics: Primary screen using the parental adenocarcinoma cell KB-3-1; KB-3-1 viability, CellTiter-Glo ATP luminescence, 72 h; Potency, µM (top dose mostly 46.1 µM), hits mostly cytotoxic; 1.4% of 400,000 active; AID 1347075, 2019; note: potency is the fitted concentration of half-maximal effect; % is set by controls: 0 for no effect and ±100 for the full control effect; nearly all actives have a fitted effect of over 60% in size
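Using CellTiter-Glo luminescence, growth of non-resistant KB-3-1 adenocarcinoma cells is assessed 72 h after pin-tool compound addition at 37 °C. Normalized responses across the concentration series yield fitted curves.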
KB-V1 MDR tox – qHTS assay for MDR1-selective chemotherapeutics: Primary screen using the drug-selected MDR subline cells KB-V1 | KB-V1 MDR cells viability, CellTiter-Glo, 72 h | Potency, µM (titrated, usually from 46.1 µM), usual class: cytotoxic | 3.4% of 400,000 active | AID 1347076, 2019; note: potency is the fitted concentration of half-maximal effect; % is set by controls: 0 for no effect and ±100 for the full control effect; nearly all actives have a fitted effect of over 60% in size
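Following 72 h at 37 degrees C with compound, KB-V1 cell viability was read by CellTiter-Glo luminescence, medium being phenol-red-free DMEM plus 10% FBS; concentration-response parameters came from normalized, curve-fitted qHTS data.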
MCF10A rereplic – A quantitative high throughput screen for small molecules that induce DNA re-replication in MCF 10a normal breast cells; Potency, µM (highest dose often 46.1 µM), for inactives: at the top dose activity, positive = re-replication, actives largely listed as activators; 2.9% of 350,000 active; MCF 10A DNA re-replication, Hoechst nuclear intensity, 48 h; note: potency is the fitted concentration of half-maximal effect; % of control where 0% means no effect; nearly all actives have a fitted effect of over 50% in size
Starred values were filed as active, the others as inactive; i = inactive; u = inconclusive; x = no result shown. Compounds with a hit are over-represented: about 7.6% of the library has one in this group of screens. Unless noted, calls come from the whole dose curve; as a rule, active = well fitted curve in the direction sought with a large enough effect; inconclusive = small, poorly fitted or top-dose-only effect, or another doubt; inactive = no such curve, though single readings can be large; an effect the other way counts as inactive or inconclusive.

SMILES | hERG WT inh | KCNH2 3.1 inh | SW480 rereplic | KB-3-1 cytotox | KB-V1 MDR tox | MCF10A rereplic
COc1ccc(Sc2ccc(-c3nc4cnccn4c3NC3CCCCC3)cc2OC)cc1 | -13 | 2 | 18µM* | u | u | 3.3µM*
Fc1ccc(N2CCN(c3ccc4c(C(F)(F)F)cc(C(F)(F)F)nc4n3)CC2)cc1 | 1 | -19 | -7% | i | i | 1%
O=C1OCCN1C(=O)[C@H]1[C@H](c2ccccc2)C(c2cccc(Cl)c2)=NN1c1ccc(Br)cc1 | 5 | 4 | 2.1µM* | i | i | u
COc1ccc(CCC(=O)N/N=C(\C)c2ccc3c(c2)OCO3)cc1 | -1 | -4 | -3% | i | i | 7%
CCN(CC)S(=O)(=O)c1ccc(N2CCCC2)c(NC(=O)Cc2cc(OC)c(OC)c(OC)c2)c1 | 9 | 9 | 15% | i | u | 4%
O=C1CC(N(CCc2ccccc2)C(=S)Nc2ccccc2)C(=O)N1c1ccccc1 (stereo not drawn) | 0 | 16 | u | i | 16µM* | u
CCOc1ccc(NC2CCCCC2NS(=O)(=O)c2ccccc2)cc1 (stereo not drawn) | 0 | 0 | -47% | i | i | 19%
O=C1C(=Cc2cn(-c3ccccc3)nc2-c2ccc(OCc3ccccc3F)cc2)SC(=S)N1CCS(=O)(=O)O | x | x | x | i | i | x
COC(=O)[C@@]1(Cc2ccc(F)cc2)[C@H]2c3cc(C(=O)N4CCCC4)n(Cc4ccc(C)c(F)c4F)c3C[C@H]2CN1C(=O)c1ccccc1 | x | x | x | u | 23µM* | x
Cc1ccsc1/C=C1\SC(N2CC(C)OC(C)C2)=NC1=O (stereo not drawn) | 2 | 5 | 2% | u | 18µM* | -38%
Cc1cccc(S(=O)(=O)C(C#N)c2nc3ccccc3nc2N2CC(C)OC(C)C2)c1 (stereo not drawn) | 24 | u | -6% | u | u | 0%
Nc1nc(CN2CCN(Cc3ccccc3)CC2)nc(Nc2ccccc2)n1 | 43 | -40 | 4% | u | 21µM* | 2%
Cc1cc(Br)c2c(c1)[C@](O)(c1cn(C)c3ccccc13)C(=O)N2C | x | x | x | i | u | x
Brc1ccc(NC(c2ccccc2)c2ccncc2)cc1 (stereo not drawn) | -9 | -12 | -10% | i | i | 4%
COc1cc(/C=C2\C=Cc3ccccc32)cc(OC)c1OC | x | x | x | i | i | x
Cc1nn(Cc2c(F)c(F)c(F)c(F)c2F)c(C)c1NC(=O)c1ccc(COc2ccc(Cl)cc2Cl)o1 | 35 | 1 | u | u | 18µM* | u
O=C(CSc1ncnc2c1oc1ccccc12)NCC1CCCO1 (stereo not drawn) | -15 | 4 | -10% | i | i | -3%
CCOC(=O)c1cnc2ccc(OCC)cc2c1NCc1ccccc1OC | -15 | -36 | 27% | u | 7.3µM* | u
O=C(NNc1cc(N2CCOCC2)nc(N2CCOCC2)n1)c1ccc(Cl)c(Cl)c1 | -2 | -8 | 107% | i | 12µM* | -44%
CC1(C(=O)Nc2ccc3c(c2)OCCO3)CCN1Cc1csc2ccccc12 (stereo not drawn) | x | x | x | i | i | x
COC(/C=C/Nc1ccc(OC)cc1)=C(C#N)C#N | -3 | u | 0% | i | i | -8%
Cc1ccc(N(CC(=O)NC2CCCCC2C)S(=O)(=O)c2c(C)nn(C)c2C)cc1 (stereo not drawn) | -6 | 3 | -4% | i | i | -1%
Cc1cc(C)n(-c2cc(C(C)(C)C)nc3c(-c4ccccc4)cnn23)n1 | 4 | -1 | 1% | i | u | 21µM*
OC(CN1CCCCC1)Cn1c2ccccc2c2cc(Br)ccc21 (stereo not drawn) | 39 | u | u | u | 16µM* | u
